We go through 8 molecules from PubChem BioAssay (NCI).

The panel holds about 83,000 compounds, 20% with a hit somewhere; the sample as a whole holds those more often.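 Compound tested at a single concentration for 48 hours in 96-well plates; a percent growth value below 10 was scored as active.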 Unmarked numbers belong to inactive results. Calls of active or inactive are those of the source.

Test systems include NCI-H23 lung; NCI-H226 lung; NCI-H322M lung; HOP-62 NSCLC; NCI-H460 lung; HOP-92 NSCLC; NCI-H522 lung; A549/ATCC NSCLC; 786-0 renal; COLO 205 colon; DU-145 prostate; K-562 leukemia; MALME-3M melanoma; MDA-MB-231 breast; RXF 393 renal; SF-268 CNS; SF-295 CNS; SF-539 CNS; UACC-257 melanoma; M14 melanoma.
Experiment in all cases: NCI-60 one-dose screen, 48 h (100 = growth as untreated, 0 = no growth, -100 = all killed)
Details in all cases: 10 µM unless noted

In the case of `COc1cc2c3c(c4c5ccccc5[nH]c4c2c(OC)c1OC)C(=O)N(CCN1CCCCC1)C3=O`, the growth was 17.5% with NCI-H23 lung; 28.2% in the assay with NCI-H226 lung; 32% with NCI-H322M lung; 41.7% in the assay with HOP-62 NSCLC; -48.3% (active) with NCI-H460 lung; 48.7% with HOP-92 NSCLC. In addition, the growth is 36.3% in the assay on NCI-H522 lung; -63.3% (active) in the assay with A549/ATCC NSCLC; -85.9% (active) with 786-0 renal; 28.3% in the assay with COLO 205 colon; -91.2% (active) in the assay with DU-145 prostate; 3.53% (active) with K-562 leukemia. Moreover, the growth in the assay on MALME-3M melanoma was 32%; in the assay on MDA-MB-231 breast, 38.1%; in the assay with RXF 393 renal, -9.89% (active); in the assay with SF-268 CNS, 22.7%; with SF-295 CNS, 32.9%; in the assay on SF-539 CNS, 41.4%. Moreover, the growth with UACC-257 melanoma is 42.2%.

Take `N=C(N)c1ccc(-c2ccc(-c3ccccc3)o2)o1`: the growth was 49.6% in the assay with NCI-H23 lung; 78.5% in the assay with NCI-H226 lung; 60.3% in the assay with NCI-H322M lung; 46.9% in the assay with HOP-62 NSCLC; 6.8% (active) in the assay on NCI-H460 lung; 24.2% with HOP-92 NSCLC. Further, the growth in the assay on NCI-H522 lung is 50.5%; with A549/ATCC NSCLC, 26.2%; with 786-0 renal, 33.4%; with COLO 205 colon, -73.1% (active); in the assay on DU-145 prostate, 46.3%; with K-562 leukemia, 9.73% (active). The growth in the assay with MALME-3M melanoma was 50.3%; in the assay with MDA-MB-231 breast it was 29.8%; in the assay on RXF 393 renal, 47%; in the assay with SF-268 CNS it was 38.1%; with SF-295 CNS, 44%; with SF-539 CNS, 35.3%. In the assay with UACC-257 melanoma, the growth was 69.3%.

On to `Cc1ccc(S(=O)(=O)c2nc(-c3ccccc3)oc2SCC(N)=O)cc1`, for which the growth in the assay on NCI-H23 lung was 96.8%; in the assay with NCI-H226 lung, 98.1%; in the assay with NCI-H322M lung, 104%; in the assay on HOP-62 NSCLC, 98.3%; in the assay on NCI-H460 lung, 104%; with HOP-92 NSCLC, 83.2%. Also, the growth was 76.3% in the assay with NCI-H522 lung; 96.7% in the assay on A549/ATCC NSCLC; 95% in the assay on 786-0 renal; 111% in the assay on COLO 205 colon; 101% with DU-145 prostate; 88.2% with K-562 leukemia. The growth is 98.9% with MALME-3M melanoma; 104% with MDA-MB-231 breast; 99% in the assay on RXF 393 renal; 90% in the assay on SF-268 CNS; 98.9% with SF-295 CNS; 97.2% in the assay on SF-539 CNS. Moreover, the growth in the assay on UACC-257 melanoma was 113%.

On to `O=C(O)CC(C(=O)O)/C(=C\c1ccccc1)c1ccccc1` (centres undefined), for which the growth in the assay with NCI-H23 lung is 105%; in the assay on NCI-H226 lung, 86.4%; in the assay on NCI-H322M lung, 116%; with HOP-62 NSCLC, 89.3%; in the assay with NCI-H460 lung, 106%; with HOP-92 NSCLC, 93.3%. In addition, the growth in the assay with NCI-H522 lung is 128%; in the assay with A549/ATCC NSCLC, 99.5%; in the assay with 786-0 renal, 114%; in the assay with COLO 205 colon, 99.5%; with DU-145 prostate, 139%; with K-562 leukemia, 103%. The growth with MALME-3M melanoma was 117%; with MDA-MB-231 breast it was 121%; with RXF 393 renal, 104%; in the assay with SF-268 CNS, 113%; with SF-295 CNS, 115%; with SF-539 CNS it was 122%. For the same molecule, the growth in the assay on UACC-257 melanoma was 100%.

Regarding `Cc1cc(C(=O)CCCC(=O)c2cc(C)c(O)c(C)c2)cc(C)c1O`, the growth with NCI-H23 lung was 99.8%; in the assay with NCI-H226 lung it was 85%; with NCI-H322M lung, 114%; with HOP-62 NSCLC, 98.9%; with NCI-H460 lung, 112%; with HOP-92 NSCLC, 82.9%. The growth with NCI-H522 lung was 91.1%; in the assay with A549/ATCC NSCLC it was 104%; in the assay with 786-0 renal, 93.9%; with COLO 205 colon, -53.1% (active); with DU-145 prostate, 109%; in the assay on K-562 leukemia it was 27.4%. Besides, the growth was 92.3% with MALME-3M melanoma; 98.1% with MDA-MB-231 breast; 84.2% with RXF 393 renal; 99% in the assay on SF-268 CNS; 99.9% in the assay on SF-295 CNS; 102% with SF-539 CNS. In addition, the growth with UACC-257 melanoma is 105%.

Regarding `CC1(C)CC[C@]23CC[C@]4(C)[C@H](CC[C@@H]5[C@@]6(C)C/C(=C/O)C(=O)C(C)(C)[C@@H]6CC[C@]54C)[C@H]2[C@H]1OC3`, the growth in the assay with NCI-H23 lung was 99.1%; with NCI-H226 lung, 105%; with NCI-H322M lung it was 105%; with HOP-62 NSCLC, 102%; in the assay on NCI-H460 lung, 107%; in the assay on HOP-92 NSCLC it was 105%. The growth is 90.6% in the assay with NCI-H522 lung; 106% in the assay with A549/ATCC NSCLC; 106% with 786-0 renal; 111% with COLO 205 colon; 115% in the assay with DU-145 prostate; 105% in the assay with K-562 leukemia. The growth with MALME-3M melanoma is 104%; in the assay on MDA-MB-231 breast, 97.6%; with RXF 393 renal, 121%; in the assay on SF-268 CNS, 108%; in the assay on SF-295 CNS it was 103%; in the assay on SF-539 CNS, 101%. Besides, the growth is 101% in the assay with UACC-257 melanoma and 103% in the assay with M14 melanoma.

In the case of `O=Nc1ccc(NC(=O)Nc2ccc([N+](=O)[O-])cc2)cc1`, the growth is 87.5% in the assay with NCI-H23 lung; 99.6% with NCI-H226 lung; 103% in the assay on NCI-H322M lung; 110% in the assay with HOP-62 NSCLC; 91.5% in the assay on NCI-H460 lung; 56.5% in the assay on HOP-92 NSCLC. Besides, the growth in the assay with NCI-H522 lung was 78.8%; in the assay on A549/ATCC NSCLC it was 95.6%; with 786-0 renal, 86.5%; with COLO 205 colon it was 116%; with DU-145 prostate, 113%; in the assay on K-562 leukemia, 58.8%. Moreover, the growth in the assay with MALME-3M melanoma was 102%; in the assay on MDA-MB-231 breast, 87%; in the assay with RXF 393 renal it was 119%; in the assay with SF-268 CNS, 104%; with SF-295 CNS it was 98.1%; with SF-539 CNS, 101%. The growth in the assay with UACC-257 melanoma was 104%; in the assay with M14 melanoma, 102%.

As to `C=CC(CC(c1ccccc1)(c1ccccc1)c1ccccc1)N(CC)CC` (centres undefined), the growth is 71.7% in the assay on NCI-H23 lung; 75.7% with NCI-H226 lung; 90% with NCI-H322M lung; 87.5% in the assay with HOP-62 NSCLC; 62.6% with NCI-H460 lung; 54.8% in the assay on HOP-92 NSCLC. Moreover, the growth in the assay with NCI-H522 lung was 84.1%; in the assay on A549/ATCC NSCLC, 82.5%; in the assay with 786-0 renal, 67.8%; in the assay with COLO 205 colon, 64.5%; with DU-145 prostate, 58.8%; in the assay on K-562 leukemia, 25.4%. The growth is 54% in the assay on MALME-3M melanoma; 53.4% in the assay on MDA-MB-231 breast; 40.6% in the assay with RXF 393 renal; 73.9% in the assay on SF-268 CNS; 78.8% in the assay on SF-295 CNS; 69.1% in the assay with SF-539 CNS. In the assay on UACC-257 melanoma, the growth is 79.3%.
